Experimental data taken from PubChem BioAssay AID540267 (National Center for Advancing Translational Sciences (NCATS), 2011).
Hit rate of the full screen: of about 340,000 compounds, about 530 (0.16%) were called active. Not shown: some 2% with an inconclusive outcome. Rule as the data show it: active = activity change below about -80%; inconclusive = between about -30% and that limit; inactive = weaker than that. This excerpt belongs to a sample that is enriched for actives.

Assay: Small Molecules that selectively kill Giardia lamblia: qHTS;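 also: parasites exposed to compound for two days anaerobically before the ATP read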
Details: Giardia lamblia trophozoite viability; at 7.66 µM; active compounds read low
Outline: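 Luminescence from cellular ATP indicates surviving trophozoites (100 cells/well) following 48 hrs anaerobic compound treatment at 37 deg C; signal develops 15-30 min at room temperature.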
% is scaled to controls: 0 for no effect and ±100 for the full control effect.

Row | Structure (SMILES) | activity change
1 | CC1(C(=O)NCCc2c[nH]c3ccccc23)C=CC2(CCCCC2)N1C(=O)c1ccccc1 (centres undefined) | 17.9% (inactive)
2 | N/C(=N/O)c1cccn1Cc1ccccc1[N+](=O)[O-] | -2.12% (inactive)
3 | O=C(Nc1cc(S(=O)(=O)N2CCCCC2)ccc1Cl)C1COc2ccccc2O1 (centres undefined) | 9.58% (inactive)
4 | O=C1C[C@@H](c2ccc3ccccc3c2)N1S(=O)(=O)c1ccccc1[N+](=O)[O-] | 0.869% (inactive)
5 | O=C(c1cccc(F)c1)N1CCN(c2ccc([N+](=O)[O-])c3cccnc23)CC1 | -82.8% (active)
6 | c1ccc(Cn2nnc3c(N4CCCCC4)ncnc32)cc1 | 6.21% (inactive)
7 | Cc1ccc(-c2nc3ccccn3c2Nc2ccc(F)cc2)o1 | 13.3% (inactive)
8 | CCNC(=O)Nc1ccc(S(=O)(=O)Nc2cnc(C)nc2C)cc1 | -28.2% (inactive)
9 | O=[N+]([O-])c1cccc(/C=N/Nc2ncc(Br)cn2)c1 | 23.3% (inactive)
10 | Cc1ccc(SCC(CC(C)C)N2CCN(CCc3ccccc3)CCC2=O)cc1 (centres undefined) | -1.92% (inactive)
11 | O=C(Nc1ccc(Br)cn1)c1ccc([N+](=O)[O-])o1 | -87.6% (active)
12 | CC(Nc1nc(N2CCOCC2)nc2ccccc12)c1ccccc1 (centres undefined) | 4.71% (inactive)
13 | O=[N+]([O-])c1ccccc1Nc1ccc(O)cc1 | -6.38% (inactive)
14 | O=C1CC(c2ccccc2)CC2=C1C(c1ccco1)n1nc(C(F)(F)F)nc1N2 (centres undefined) | 14.6% (inactive)
15 | CC(Nc1nc(N2CCN(CCO)CC2)nc2ccccc12)c1ccccc1 (centres undefined) | -93.8% (active)
16 | C/C(CC(=O)Nc1ccc(C)cc1C)=N\NC(=O)C(C)C | -14.4% (inactive)
17 | O=C(c1ccco1)N(Cc1cccs1)c1ccc(O)cc1 | -7.42% (inactive)
18 | CNN/C(N=Cc1ccc([N+](=O)[O-])s1)=N\S(=O)(=O)c1cc(C)c(Cl)cc1SCc1ccccc1 | -85.8% (active)
19 | CCN(CC)CCCNC(=O)c1c(O)c2cc(F)cc3c2n(c1=O)C(C)CC3 (centres undefined) | 31% (inactive)
20 | COc1ccc(Br)cc1C1C2C=CCC(C)C2C(=O)N1Cc1ccccc1 (centres undefined) | 20% (inactive)
21 | CCCN1CCC(=O)N(C(CSc2ccc(OC)cc2)Cc2ccccc2)CC1 (centres undefined) | -25.3% (inactive)
22 | COC(=O)C1=C(C)N(C)C(=O)NC1c1ccc([N+](=O)[O-])o1 (centres undefined) | -87.4% (active)

Row | Structure (SMILES) | activity change
23 | COc1ccc(CN2CCC(=O)c3ccccc3S2(=O)=O)cc1 | -21.5% (inactive)
24 | CC(=O)c1cccc(NC(=O)C2COc3ccccc3O2)c1 (centres undefined) | 3.94% (inactive)
25 | COc1cccc(/C=N\Nc2nncc(-c3ccccc3)n2)c1 | 5.7% (inactive)
26 | COc1ccc(CN2CCc3nc(Nc4ccccc4)ncc3C2)c(OC)c1OC | -13.9% (inactive)
27 | COc1ccc(C(CCN2CCOCC2)c2c(OC)cc(OC)c3c2OC(=O)CC3c2ccc(OC)cc2)cc1 (centres undefined) | 12.9% (inactive)
28 | CC(C)c1cc(C(=O)N/N=C/C(Br)=C/c2ccccc2)n[nH]1 | 15.8% (inactive)
29 | CCN(CC)S(=O)(=O)c1ccc(N2CCCC2)c(NC(=O)c2ccc([N+](=O)[O-])o2)c1 | -96.4% (active)
30 | Cc1ccc(C(=O)N2CCN(C3CCCCC3)CC2)s1 | 2.7% (inactive)
31 | COc1ccc(-c2ccc(C3C4C=CCCC4(C)C(=O)N3Cc3ccccc3)c(F)c2)cc1OC (centres undefined) | 5.8% (inactive)
32 | COC(=O)c1ccc(OCC(O)CN(CCO)CC(O)Cn2ccc3ccccc32)cc1 (centres undefined) | 8.7% (inactive)
33 | CC(C)C(NC(=O)C1CCC(C(C)(C)C)CC1)C(=O)NCCCN1CCCCC1 (centres undefined) | -2.26% (inactive)
34 | O=C(Nc1ccc(Br)cn1)c1ccc([N+](=O)[O-])cc1Cl | -28.4% (inactive)
35 | CCOc1ccc(C(=O)NC(C(=O)NCc2ccccn2)C(C)C)cc1 (centres undefined) | -4.15% (inactive)
36 | Cc1nnc(SC(C(=O)Nc2cc(Cl)cc(Cl)c2)c2ccccc2)[nH]c1=O (centres undefined) | 24.1% (inactive)
37 | COC(=O)C1=C(C(=O)c2ccc(C)cc2)C(c2ccccc2)n2nnnc2N1 (centres undefined) | 2.03% (inactive)
38 | O=C(CCc1ccccc1)Nc1ncc([N+](=O)[O-])s1 | -95.3% (active)
39 | CCC(=O)c1ccc(OCC(=O)N(CC)CC2COc3ccccc3O2)cc1 (centres undefined) | 5.76% (inactive)
40 | CC(=O)Nc1ccc(S(=O)(=O)N2N=NC3C2C2CC4C3(CN(C(=O)OC(C)(C)C)S4(=O)=O)O2)cc1 (centres undefined) | -7.9% (inactive)
41 | COc1cc2c(cc1OC)C(/C=C/c1ccco1)=NCC2 | -3.82% (inactive)
42 | Cc1nn(CCOc2ccc(Br)cc2)c(C)c1[N+](=O)[O-] | -11% (inactive)
43 | COc1cc(OC)c2c(C)cc(=O)oc2c1C(CCN1CCCCC1)c1ccc(N(C)C)cc1 (centres undefined) | 8.97% (inactive)
44 | COc1ccc(-c2ccc(OC)c(C3C4C=CCC(C)C4C(=O)N3Cc3ccccc3)c2)cc1C (centres undefined) | 12.9% (inactive)
